We go through 40 molecules from PubChem BioAssay (Tox21).

Values joined by “and” are separate entries in the source; they are usually repeats but may differ in a detail not shown here. Identical values can stand only once. Records with an inconclusive call do not appear. A call without a number means that no potency is given here. More than one record can exist for a structure, and the calls need not agree. Active and inactive are the calls of the source. Calls come from the whole dose curve; as a rule, active = well fitted cell-killing curve with a large enough effect in the repeat runs; inconclusive = weak or mixed curves, or effect the other way; inactive = no such curve, though single readings can be large or run the other way.
Potency is the fitted concentration of half-maximal effect.

This experiment in a line: qHTS assay to identify small molecule agonists of the estrogen receptor alpha (ER-alpha) signaling pathway in the presence of an antagonist - cell viability counter screen (AID 1259386).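 Note: cells exposed to compounds for 22 h at 37 °C before the viability read; nearly all actives have a fitted effect of over 30% in size.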 The note with it: VM7Luc4E2 viability, CellTiter-Fluor fluorescence, 22 h; series mostly up to 92.4 µM. An excerpt: National Center for Advancing Translational Sciences [NCATS]
NIH Chemical Genomics Center [NCGC]
U.S. Environmental Protection Agency [EPA]
National Institutes of Environmental Health Sciences [NIEHS]
National Toxicology Program [NTP]
U.S. Food and Drug Administration [FDA]
Estrogen receptor (ER), a member of nuclear hormone receptor plays an important role in development, metabolic homeostasis and reproduction. Two subtypes of ER, ER-alpha and ER-beta, have similar expression patterns with some uniqueness in both types. Endocrine disrupting chemicals (EDCs) and their interactions with steroid hormone receptors like ER causes disruption of normal endocrine function. Therefore, it is important to understand the effect of environmental chemicals in ER signaling pathway. For identifying ER agonists, VM7Luc4E2 cell line has been used in the current assay.
VM7Luc4E2 cell line (provided by Denison MS, University of California) endogenously expresses full-length ER-alpha and is stably transfected with a plasmid containing four estrogen responsive elements (ERE) upstream of a luciferase reporter gene. This current screening for measuring luciferase reporter gene activity using VM7Luc4E2 cells against Tox21 10K library collection is a confirmation study on agonist mode screening in presence of ER-antagonist (ICI-182,780) at 10.0nM final concentration. The cytotoxicity of the compounds was tested in parallel by measuring the cell viability using CellTiter-Fluor assay system (Promega, Madison, WI) in the same wells.
Tox21 Assay Protocol Summary:
VM7Luc4E2 cells were cultured in phenol red free assay medium containing 10% charcoal stripped FBS for 5 days prior to the assay. The cells were dispensed at 4,000 cells in 4uL of assay medium per well into white wall/solid-bottom 1536-well plates (Corning Life Sciences, Corning, NY) using a Multidrop Combi (Thermo Fisher Scientific Inc., Waltham, MA) dispenser. After the assay plates were incubated at 37C and 5% CO2 for 24hr, 1uL of 10.0nM (final concentration) ICI-182,780 or assay buffer was added using two separate tips of Flying Reagent Dispenser (FRD, Aurora Discovery, San Diego, CA). Then 23nL of compounds dissolved in DMSO at 15 concentrations and positive controls or DMSO only was transferred to the assay plates by a Pintool station (Wako, San Diego, CA). The assay plates were incubated at 37C and 5% CO2 for 22hr. After 21hr incubation at 37C, 1uL/well CellTiter-Fluor reagent (Promega Corporation, Madison, WI) was added to each well using FRD and after 1hr incubation at 37C and 5% CO2, the fluorescence signal was measured on ViewLux plate reader (PerkinElmer, Shelton, CT).
On the technique in general: Quantitative high-throughput screening tests each substance at several concentrations.
Take `CN(C)C`: the Potency result was “inactive”.

Turning to `CC(=O)O[C@]1(C(C)=O)CC[C@H]2[C@@H]3C=C(Cl)C4=CC(=O)CC[C@]4(C)[C@H]3CC[C@@]21C`, the Potency result was “inactive”.

With `Cc1cccc(Nc2ccccc2C(=O)O)c1C`, the Potency result is “inactive”.

On to `COC(=O)c1ccc(C)cc1`, for which the Potency result was “inactive”.

`CCCCCCOCCOCCO`: the Potency entry was “inactive”.

Consider `Clc1ccc(Sc2cc(Cl)c(Cl)cc2Cl)cc1`, for which the Potency result is “inactive”.

`CC(=O)[C@H]1CC[C@H]2[C@@H]3CC=C4C[C@@H](O)CC[C@]4(C)[C@H]3CC[C@]12C`: the Potency entry is “inactive”.

Turning to `CCCCCC1C(=O)CCC1CC(=O)OC` (stereo not given), the Potency result was “inactive”.

In the case of `CNC[C@H](O)c1ccc(O)c(O)c1`, the activity change, negative = cytotoxicity was -2.01% [at 19 µM] (inactive).

For `CC(C)(C)c1cccc(C(C)(C)C)c1O`, the Potency result was “inactive”.

On to `c1ccc2ncccc2c1`, for which the Potency result was “inactive”.

Turning to `CC/C=C\C/C=C\C/C=C\CCCCCCCC(=O)O`, the Potency entry was “inactive”.

Turning to `COCCOCCOCCO`, the Potency result was “inactive”.

Turning to `CCCOCCO`, the Potency result is “inactive”.

With `CCCCCCCCCCCCO`, the Potency result is “inactive”.

`c1ccc2cc3ccccc3cc2c1`: the Potency entry is “inactive”.

As for `CN(Cc1cnc2nc(N)nc(N)c2n1)c1ccc(C(=O)N[C@@H](CCC(=O)O)C(=O)O)cc1`, the Potency result was “inactive”.

For `Cc1ccc(C(C)(C)C)c(O)c1`, the Potency result is “inactive”.

Regarding `CC1(C)NC(=O)N(c2ccc([N+](=O)[O-])c(C(F)(F)F)c2)C1=O`, the Potency entry was “inactive”.

Turning to `C[N+](C)(C)CCO`, the Potency result was “inactive”.

As for `CCC(=O)O[C@H]1[C@H](O[C@@H]2[C@@H](C)[C@H](O[C@H]3C[C@@](C)(OC)[C@@H](O)[C@H](C)O3)[C@@H](C)C(=O)O[C@H](CC)[C@@](C)(O)[C@H](O)[C@@H](C)C(=O)[C@H](C)C[C@@]2(C)O)O[C@H](C)C[C@@H]1N(C)C`, the Potency is 32.2 µM (active) and inactive.

Turning to `O=C1CCc2ccccc2O1`, the Potency result is “inactive”.

`Cc1ccc(N)c([N+](=O)[O-])c1`: the Potency entry was “inactive”.

Turning to `Cc1ccc(C(C)(C)C)cc1`, the Potency entry was “inactive”.

Take `CCc1cccc2c3c([nH]c12)C(CC)(CC(=O)O)OCC3` (stereo not given): the Potency result is “inactive”.

As to `C1CN(SSN2CCOCC2)CCO1`, the Potency entry is “inactive”.

As to `CC(C)=CCO`, the Potency entry is “inactive”.

As for `Cc1ccc(C)c(O)c1`, the Potency entry is “inactive”.

Take `c1ccc2c(c1)[nH]c1ccccc12`: the Potency entry was “inactive”.

With `CCCCCCCC/C=C\CCCCCCCC(=O)O`, the Potency entry was “inactive”.

For the molecule `C[C@]12CC[C@@H]3c4ccc(O)cc4CC[C@H]3[C@@H]1CC[C@@H]2O`, the Potency result is “inactive”.

On to `O=C(O)CCCC(=O)O`, for which the Potency entry was “inactive”.

In the case of `CCCCCC=O`, the Potency result is “inactive”.

For `CCC/C=C/C=O`, the Potency entry is “inactive”.

Turning to `O=C1OC2(c3ccccc31)c1cc(I)c(O)c(I)c1Oc1c2cc(I)c(O)c1I`, the Potency was 13.3 µM (active) [middle of 4 runs].

Consider `CCO[Si](CCCNC(N)=O)(OCC)OCC`, for which the Potency result is “inactive”.

With `O=C(O)c1ccc(O)cc1`, the Potency result is “inactive”.

With `Nc1ccc(O)c(N)c1`, the Potency was 60.7 µM (active) and 54.5 µM (active).

As for `C=CC(C)(O)CCC=C(C)C` (stereo not given), the Potency result was “inactive”.

For `O=C(CCCN1CCC(O)(c2ccc(Cl)cc2)CC1)c1ccc(F)cc1`, the Potency result was “inactive”.
